Screens (PubChem)
Nrf2 block – inhibitors of Nrf2 signaling; A549 ARE-Fluc reporter, luciferase luminescence, 18-24 h; Potency, µM (highest dose often 46 µM), most hits filed as inhibitors; actives 2.1% (n = 360,000); AID 504444; note: nearly all actives have a fitted effect of over 60% in size
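Cells were seeded and rested 2 h, then exposed to compounds for 18-24 h. CellTiter-Fluor was read first as a viability measure. BugLite was added 15 min before the final luminescent read of ARE-luciferase activity in A549 cells.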
S2 tox – cell viability loss in ATXN counter-screen | Potency, µM (top dose mostly 56.7 µM), most hits filed as cytotoxic | actives 0.49% (n = 400,000) | S2 cells (HEK-293 line with an ATXN2-luciferase reporter) viability, CellTiter-Fluor protease fluorescence, 24 h | AID 651635; note: nearly all actives have a fitted effect of over 40% in size
ATXN2 expr inh – ATXN2 expression inhibition. HEK-293 ATXN2-luciferase reporter, luminescence, 24 h. Potency, µM (series often up to 57 µM), hits mostly inhibitors. actives 0.72% (n = 360,000). AID 1745845; note: nearly all actives have a fitted effect of over 55% in size
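ATXN2-luciferase reporter cells (luciferase flanked by upstream and downstream ATXN2 gene portions) were treated 24 h at 37 °C with compounds at up to 57 uM. SteadyGlo luminescence gave expression; GF-AFC fluorescence gave viability.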
HepG2 tox-1 – kills HepG2 cells in TGF-b inhibitor counter-screen. HepG2 CAGA-GFP viability, ATP luminescence, 18 h. Potency, µM (series often up to 46.1 µM), usual class: cytotoxic. actives 0.76% (n = 410,000). AID 588856
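HepG2 CAGA-GFP cells (1000/well, DMEM with 1% FBS) received compound, then TGF-beta at 500 pg/mL final, and were incubated 18 hours at 37 degrees C. Viability was read by CellTiter-Glo luminescence. Media-only wells were set as complete cell-killing and DMSO as no toxicity.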
A549 tox – A549 cytotoxicity, counter-screen for Nrf2 inhibitors; A549 ARE-Fluc cells, CellTiter-Fluor viability, 18-24 h; Potency, µM (doses to about 46 µM), most hits filed as inhibitors; actives 0.16% (n = 390,000); AID 504648
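A549 ARE_Fluc cells in 5% FBS OPTI-MEM were exposed to compounds in concentration-response for 18-24 h at 37 deg C. Viability was read by CellTiter-Fluor fluorescence (Ex 405/Em 525) after 30 min, before the luciferase read.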
TGFb SMAD3 inh – blocks TGF-b signaling; Potency, µM (doses to about 46.1 µM), hits mostly inhibitors; actives 1.2% (n = 410,000); AID 588855; HepG2 CAGA-GFP TGF-b/SMAD3 reporter, GFP fluorescence, 18 h; TGF-beta stimulated, 500 pg/mL final; note: nearly all actives have a fitted effect of over 65% in size
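Per well, imaged GFP fluorescence of HEPG2 CAGA-GFP cells gives the signal; cells get compound, then TGF-beta (500 pg/mL final), 18 h at 37 degrees C; %Activity versus -TGF-beta and +DMSO controls.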
TGFb confirm – TGF-b pathway inhibition, cherry-pick retest. HepG2 CAGA-GFP TGF-b reporter, GFP fluorescence, 18 h; cells stimulated with TGF-beta, 500 pg/mL. Potency, µM (titrated, usually from 46.1 µM), actives largely listed as inhibitors. shares compounds with TGFb SMAD3 inh. actives 63% (n = 1,600); note: nearly all actives have a fitted effect of over 65% in size
HepG2 tox-2 – counter-screen for TGF-b inhibitors: cytotoxicity in HepG2 cells; shares compounds with TGFb SMAD3 inh; HepG2 CAGA-GFP viability, ATP luminescence, 18 h; cells stimulated with TGF-beta, 500 pg/mL; AID 720535; actives 27% (n = 1,600); Potency, µM (doses to about 46.1 µM), hits mostly inhibitors; note: nearly all actives have a fitted effect of over 70% in size
TGFb CCL64 inh – blocks TGF-b signaling in CCL64 reporter cells; shares compounds with TGFb SMAD3 inh; CCL64 CAGA-GFP reporter, TGF-b stimulated, GFP fluorescence, 18 h; Potency, µM (top dose mostly 46.1 µM), actives largely listed as inhibitors; actives 41% (n = 1,600); AID 720536; note: nearly all actives have a fitted effect of over 65% in size
COP TGFb inh – TGF-b inhibition validated with COP promoter; shares compounds with TGFb SMAD3 inh; HepG2 COP-GFP TGF-b reporter, GFP fluorescence, 18 h; cells stimulated by added recombinant TGF-beta; Potency, µM (titrated, usually from 46.1 µM), hits mostly inhibitors; actives 3% (n = 1,600); note: nearly all actives have a fitted effect of over 70% in size
Of the large screens only hits and unclear results are named; the others gave an inactive call (follow-up assays come after a bar, where shown). Only some compounds are listed: those with a hit (about 3.8% of all), similar ones and a draw of the others. Calls come from the whole dose curve; as a rule, active = well fitted curve in the direction sought with a large enough effect; inconclusive = small, poorly fitted or top-dose-only effect, or another doubt; inactive = no such curve, though single readings can be large; an effect the other way counts as inactive or inconclusive.

CC(C)(C)OC(=O)N[C@H]1CCCCCC=C[C@@H]2C[C@@]2(C(=O)NS(=O)(=O)C2CC2)NC(=O)[C@@H]2C[C@@H](OC(=O)N3Cc4cccc(F)c4C3)CN2C1=O	none (no result: Nrf2 block, S2 tox, HepG2 tox-1, A549 tox, TGFb SMAD3 inh)
O=C(/C=C/c1ccc(S(=O)(=O)N2CCOCC2)cc1)NCc1ccccc1Cl	none
CCCCn1nnnc1C(c1cccc2ccccc12)N1CCN(C/C=C/c2ccccc2)CC1 (centres undefined)	S2 tox inconclusive, ATXN2 expr inh inconclusive, TGFb SMAD3 inh 11µM (no result: Nrf2 block, A549 tox) | TGFb confirm inconclusive | HepG2 tox-2 inconclusive | TGFb CCL64 inh inconclusive | COP TGFb inh inactive
CCOc1ccccc1CNC(=O)c1cccc(NC(=O)c2nsc3ccccc23)c1	S2 tox inconclusive, TGFb SMAD3 inh inconclusive (no result: Nrf2 block)
Cc1ccc(C(C)C)cc1OCC(=O)Nc1ccc(N2CCCCC2)cc1	none
O=[N+]([O-])c1c(Nc2cccc(O)c2)cc(Cl)c2nonc12	Nrf2 block inconclusive, S2 tox 10µM, ATXN2 expr inh inconclusive, HepG2 tox-1 3.55µM, A549 tox inconclusive, TGFb SMAD3 inh 3.55µM | TGFb confirm 2.91µM | HepG2 tox-2 3.26µM | TGFb CCL64 inh 2.91µM | COP TGFb inh 4.61µM
COc1cccc(-n2c(CN3CCN(c4ccccc4)CC3)nc3ccc([N+](=O)[O-])cc3c2=O)c1	none
Cc1ccc(CCNC(=O)c2ccc(CSc3nc4ccncc4n3Cc3ccc(F)cc3)cc2)cc1	Nrf2 block inconclusive, S2 tox inconclusive, A549 tox inconclusive, TGFb SMAD3 inh inconclusive
CC(C)c1csc(CN2CCC(n3nccc3NC(=O)Cc3ccccc3)CC2)n1	none
CCCCn1nnnc1C(c1ccccc1OC(F)(F)F)N1CCN(C/C=C/c2ccccc2)CC1 (centres undefined)	S2 tox inconclusive, TGFb SMAD3 inh 13µM (no result: Nrf2 block, A549 tox) | TGFb confirm 18µM | HepG2 tox-2 inactive | TGFb CCL64 inh inconclusive | COP TGFb inh inactive
Cc1cccc(C)c1NC(=O)Cn1c(=O)n(Cc2ccc3c(c2)OCO3)c(=O)c2oc3ccccc3c21	none (no result: S2 tox, ATXN2 expr inh)
Nc1cccc2c(O)cccc12	none
CCC(=O)c1ccc(OCC(=O)NCc2ccccc2CN2CCCC2)cc1	none
COc1ccc(CN(C(=O)CSc2nnc(-c3ccc(F)cc3)o2)c2ccc(F)cc2)cc1	Nrf2 block inconclusive
COc1ccc(CNC(=O)C[C@H]2C[C@H](C(=O)N3CCCCC3)[C@@]3(CCc4ccccc4)c4[nH]c5ccc(Cl)cc5c4CCN3C2=O)cc1OC	Nrf2 block inconclusive, S2 tox inconclusive, A549 tox inconclusive, TGFb SMAD3 inh 6.3µM | TGFb confirm 8.2µM | HepG2 tox-2 inactive | TGFb CCL64 inh 6.5µM | COP TGFb inh inactive
CC(C)(C)c1ccc2c(c1)OC(C(=O)N/N=C/c1ccc([N+](=O)[O-])o1)CO2 (centres undefined)	Nrf2 block inconclusive
COc1ccc(CCNc2c3ccccc3nc3ccccc23)cc1OC	Nrf2 block inconclusive, S2 tox inconclusive, ATXN2 expr inh inconclusive, A549 tox inconclusive, TGFb SMAD3 inh 16µM | TGFb confirm 15µM | HepG2 tox-2 21µM | TGFb CCL64 inh 26µM | COP TGFb inh inactive
O=C(CCC1N=C2c3ccccc3N=C(SCC(=O)Nc3ccccc3F)N2C1=O)NCc1ccco1 (centres undefined)	none
CCN(CC)C(=O)Cn1nc(C)c2ccccc2c1=O	none
C=CCNCC(=O)N1N=C(c2ccc3ccccc3c2)CC1c1ccc(OC)cc1 (centres undefined)	none
Cc1cccc(NC(=S)/N=C(\N)Nc2nc(C)c3cc(C)ccc3n2)c1	S2 tox inconclusive, A549 tox inconclusive, TGFb SMAD3 inh inconclusive
Oc1ccc(C[C@H]2CNC(=S)N2CC2CCCN2C[C@H](Cc2ccc(O)cc2)N2C[C@H](Cc3ccccc3)N(CC3CCCCCC3)C2=S)cc1 (some centres undefined)	Nrf2 block inconclusive, TGFb SMAD3 inh 7.9µM | TGFb confirm 6.5µM | HepG2 tox-2 inactive | TGFb CCL64 inh 10µM | COP TGFb inh inactive
O=C(CCNc1cccc(F)c1)c1cccc([N+](=O)[O-])c1	TGFb SMAD3 inh 13µM | TGFb confirm 10µM | HepG2 tox-2 inconclusive | TGFb CCL64 inh inconclusive | COP TGFb inh inactive
Cc1cc(S(=O)(=O)c2ccc(Cl)cc2)nc(S(=O)(=O)c2ccc(Cl)cc2)c1C#N	S2 tox 0.79µM, TGFb SMAD3 inh 7.1µM (no result: Nrf2 block, ATXN2 expr inh, A549 tox) | TGFb confirm 5.8µM | HepG2 tox-2 18µM | TGFb CCL64 inh 1.8µM | COP TGFb inh 18µM
Cc1ccc(Nc2nc(NCc3cccs3)nc3ccsc23)c(C)c1	S2 tox inconclusive, ATXN2 expr inh inconclusive, TGFb SMAD3 inh 12.6µM (no result: Nrf2 block, A549 tox) | TGFb confirm 6.51µM | HepG2 tox-2 inconclusive | TGFb CCL64 inh inconclusive | COP TGFb inh inactive
Cc1ccc(Nc2c3c(nc4nc(-c5cccs5)nn24)CCCC3)cc1F	TGFb SMAD3 inh inconclusive (no result: Nrf2 block)
CC(C)C(=O)NC(c1cccc([N+](=O)[O-])c1)c1ccc2cccnc2c1O (centres undefined)	Nrf2 block inconclusive, S2 tox inconclusive, ATXN2 expr inh 2.7µM, TGFb SMAD3 inh 3.5µM | TGFb confirm inconclusive | HepG2 tox-2 inconclusive | TGFb CCL64 inh 7.3µM | COP TGFb inh inactive
Cc1cc(C)c(S(=O)(=O)Nc2ccc(O)cc2)c(C)c1	none
O=S(=O)(CCOc1ccccc1)c1nc2ccccc2[nH]1	TGFb SMAD3 inh 15.8µM | TGFb confirm 6.51µM | HepG2 tox-2 23.1µM | TGFb CCL64 inh 16.4µM | COP TGFb inh inconclusive
O=C(NCc1cccnc1)/C(=C\c1ccc(-c2ccc(Br)cc2)o1)S(=O)(=O)c1ccccc1	Nrf2 block inconclusive, S2 tox 14.1µM, ATXN2 expr inh 7.08µM, A549 tox inconclusive, TGFb SMAD3 inh 10µM | TGFb confirm 5.8µM | HepG2 tox-2 3.26µM | TGFb CCL64 inh 5.17µM | COP TGFb inh inconclusive
NC(COCc1ccccc1)c1csc(NC(=O)Nc2cccc(Cl)c2)n1 (centres undefined)	ATXN2 expr inh inconclusive, TGFb SMAD3 inh inconclusive (no result: Nrf2 block, S2 tox, A549 tox)
